Test results published in the supplement of paper PMC7695840.
Structures can show the parent of a compound that is named as a salt.

Key:
[1] = system: Staphylococcus aureus MW2 delta-mecA (mecA-); experiment: normalized GFP fluorescence (growth of mecA- strain) (fraction of control range); higher = more growth of mecA- strain; details: compound concentration: 150 uM; cefoxitin: subinhibitory; fluorescent label: GFP
Procedure, shortened: (§1)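 S. aureus MW2 cells, pre-induced, were used as a 1:1 mix of a DsRed strain carrying the gene and a GFP strain lacking it, in LB with a subinhibitory antibiotic dose set each day. At 5 µL/well they were placed onto 150 μM compound (1.5% DMSO) in 1536-well plates, one replicate, and kept unshaken for 20 h at 37 °C, 90% humidity. After DsRed (540/590) and GFP (485/520) reads scaled per plate to single-strain control medians, plates with high untreated ratios and rows with DsRed/GFP >10 were excluded.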

[2] = system: Staphylococcus aureus MW2 (mecA+); experiment: normalized DsRed fluorescence (growth of mecA+ strain) (fraction of control range); higher = more growth of mecA+ strain; details: compound concentration: 150 uM; cefoxitin: subinhibitory; fluorescent label: DsRed
Procedure, shortened: as §1

## CC(C)(C)NCC(O)c1ccc(O)c(CO)c1 (configuration not stated) [Salbutamol sulfate (Albuterol)]
[1]
  normalized GFP fluorescence: 0.318
[2]
  normalized DsRed fluorescence: 0.695

## CN1CCC(=C2c3ccccc3C=Cc3ccccc32)CC1
[1]
  normalized GFP fluorescence: 0.0037
[2]
  normalized DsRed fluorescence: 1.31

## CC(=O)OCC(=O)[C@@]1(O)CC[C@H]2[C@@H]3CCC4=CC(=O)CC[C@]4(C)[C@@]3(F)[C@@H](O)C[C@@]21C
[1]
  normalized GFP fluorescence: 0.287
[2]
  normalized DsRed fluorescence: 0.642

## NCc1ccc(S(N)(=O)=O)cc1
[1]
  normalized GFP fluorescence: 0.22
[2]
  normalized DsRed fluorescence: 0.71

## CNC(=C[N+](=O)[O-])NCCSCc1csc(CN(C)C)n1
[1]
  normalized GFP fluorescence: 0.575
[2]
  normalized DsRed fluorescence: 0.785

## CCN1CCCC1CNC(=O)c1cc(S(=O)(=O)CC)c(N)cc1OC (configuration not stated) [Amisulpride]
[1]
  normalized GFP fluorescence: 0.514
[2]
  normalized DsRed fluorescence: 0.816

## CC(=O)N(CC(O)CO)c1c(I)c(C(=O)NCCO)c(I)c(C(=O)NCC(O)CO)c1I (configuration not stated)
[1]
  normalized GFP fluorescence: 0.914
[2]
  normalized DsRed fluorescence: 0.86

## Oc1ccc(C2CNCCc3c2cc(O)c(O)c3Cl)cc1 (configuration not stated)
[1]
  normalized GFP fluorescence: 0.582
[2]
  normalized DsRed fluorescence: 0.979

## CC(C)(O)c1ccccc1CC[C@@H](SCC1(CC(=O)O)CC1)c1cccc(/C=C/c2ccc3ccc(Cl)cc3n2)c1
[1]
  normalized GFP fluorescence: -0.0136
[2]
  normalized DsRed fluorescence: 0.632

## C[C@](N)(Cc1ccc(O)c(O)c1)C(=O)O
[1]
  normalized GFP fluorescence: 0.258
[2]
  normalized DsRed fluorescence: 0.703

## C1CNCCN1
[1]
  normalized GFP fluorescence: 0.806
[2]
  normalized DsRed fluorescence: 0.885

## O=C1CCc2cc(OCCCCc3nnnn3C3CCCCC3)ccc2N1
[1]
  normalized GFP fluorescence: 0.533
[2]
  normalized DsRed fluorescence: 0.561

## CN(C)CCc1c[nH]c2ccc(C[C@H]3COC(=O)N3)cc12
[1]
  normalized GFP fluorescence: 0.31
[2]
  normalized DsRed fluorescence: 0.962

## CCCCNC(=O)NS(=O)(=O)c1ccc(C)cc1
[1]
  normalized GFP fluorescence: 0.18
[2]
  normalized DsRed fluorescence: 0.588

## Cc1cc2nc3c(=O)[nH]c(=O)nc-3n(CC(O)C(O)C(O)COP(=O)(O)O)c2cc1C (configuration not stated)
[1]
  normalized GFP fluorescence: 0.933
[2]
  normalized DsRed fluorescence: 0.535

## CCCCC(=O)O[C@]1(C(=O)CO)CC[C@H]2[C@@H]3CCC4=CC(=O)CC[C@]4(C)[C@H]3[C@@H](O)C[C@@]21C
[1]
  normalized GFP fluorescence: 0.382
[2]
  normalized DsRed fluorescence: 0.447

## C=C1CC[C@H](O)C/C1=C/C=C1\CCC[C@]2(C)[C@@H]([C@H](C)/C=C/[C@H](C)C(C)C)CC[C@@H]12
[1]
  normalized GFP fluorescence: 0.177
[2]
  normalized DsRed fluorescence: 0.448

## CO[C@H]1C[C@@H]2CC[C@@H](C)[C@@](O)(O2)C(=O)C(=O)N2CCCC[C@H]2C(=O)O[C@H]([C@H](C)C[C@@H]2CC[C@@H](OCCO)[C@H](OC)C2)CC(=O)[C@H](C)/C=C(\C)[C@@H](O)[C@@H](OC)C(=O)[C@H](C)C[C@H](C)/C=C/C=C/C=C/1C [Everolimus (RAD001)]
[1]
  normalized GFP fluorescence: -0.00462
[2]
  normalized DsRed fluorescence: 1.72

## CCCCC1C(=O)N(c2ccccc2)N(c2ccc(O)cc2)C1=O (configuration not stated)
[1]
  normalized GFP fluorescence: -0.0111
[2]
  normalized DsRed fluorescence: 0.377

## c1ccc2c(CC3=NCCN3)cccc2c1
[1]
  normalized GFP fluorescence: 0.526
[2]
  normalized DsRed fluorescence: 0.668

## CN1CCN(C(c2ccccc2)c2ccccc2)CC1
[1]
  normalized GFP fluorescence: 0.231
[2]
  normalized DsRed fluorescence: 1.32

## CCC1(C)OC(=O)N(C)C1=O (configuration not stated)
[1]
  normalized GFP fluorescence: 0.387
[2]
  normalized DsRed fluorescence: 0.876

## CC(=O)S[C@@H]1CC2=CC(=O)CC[C@]2(C)[C@H]2CC[C@@]3(C)[C@@H](CC[C@@]34CCC(=O)O4)[C@H]12
[1]
  normalized GFP fluorescence: 0.734
[2]
  normalized DsRed fluorescence: 0.584

## CNCCC(Oc1ccc(C(F)(F)F)cc1)c1ccccc1 (configuration not stated)
[1]
  normalized GFP fluorescence: -0.00367
[2]
  normalized DsRed fluorescence: 1.27

## C[C@H]1[C@H](NC(=O)/C(=N\OC(C)(C)C(=O)O)c2csc(N)n2)C(=O)N1S(=O)(=O)O [Aztreonam (Azactam, Cayston)]
[1]
  normalized GFP fluorescence: 0.136
[2]
  normalized DsRed fluorescence: 1.17

## COC(=O)[C@@H]1CC2=CC(=O)CC[C@]2(C)[C@@]23O[C@@H]2C[C@@]2(C)[C@@H](CC[C@@]24CCC(=O)O4)[C@H]13 [Eplerenone]
[1]
  normalized GFP fluorescence: 0.583
[2]
  normalized DsRed fluorescence: 0.645

## O=c1oc2cc(O)ccc2s1 [Tioxolone]
[1]
  normalized GFP fluorescence: 0.428
[2]
  normalized DsRed fluorescence: 0.731

## NC(N)=Nc1nc(CSCC/C(N)=N/S(N)(=O)=O)cs1
[1]
  normalized GFP fluorescence: 0.53
[2]
  normalized DsRed fluorescence: 0.755

## CN1CC2c3ccccc3Oc3ccc(Cl)cc3C2C1 (configuration not stated) [Asenapine]
[1]
  normalized GFP fluorescence: 0.129
[2]
  normalized DsRed fluorescence: 1.64

## O=P(O)(O)C(O)(Cn1ccnc1)P(=O)(O)O [Zoledronic Acid (Zoledronate)]
[1]
  normalized GFP fluorescence: 0.313
[2]
  normalized DsRed fluorescence: 0.685

## OC[C@H]1O[C@@H](n2cnc3c2N=CNC[C@H]3O)C[C@@H]1O [Pentostatin]
[1]
  normalized GFP fluorescence: 0.461
[2]
  normalized DsRed fluorescence: 0.689

## CN1CCN2c3ccccc3Cc3ccccc3C2C1 (configuration not stated)
[1]
  normalized GFP fluorescence: 0.0802
[2]
  normalized DsRed fluorescence: 1.52

## C[C@]12CCC3=C4CCC(=O)C=C4CC[C@H]3[C@@H]1CC[C@@]2(O)CC#N [Dienogest]
[1]
  normalized GFP fluorescence: 0.271
[2]
  normalized DsRed fluorescence: 0.746

## COCCOC(=O)C1=C(C)NC(C)=C(C(=O)OC(C)C)C1c1cccc([N+](=O)[O-])c1 (configuration not stated)
[1]
  normalized GFP fluorescence: 0.032
[2]
  normalized DsRed fluorescence: 0.85

## CC(=O)CCCCn1c(=O)c2c(ncn2C)n(C)c1=O
[1]
  normalized GFP fluorescence: 0.276
[2]
  normalized DsRed fluorescence: 0.952

## Nc1nc(N)c2nc(-c3ccccc3)c(N)nc2n1
[1]
  normalized GFP fluorescence: 0.0839
[2]
  normalized DsRed fluorescence: 1.75

## CN1CCCCC1CCN1c2ccccc2Sc2ccc([S+](C)[O-])cc21 (configuration not stated)
[1]
  normalized GFP fluorescence: 0.265
[2]
  normalized DsRed fluorescence: 1.16

## Clc1ccccc1CN1CCc2sccc2C1
[1]
  normalized GFP fluorescence: 0.281
[2]
  normalized DsRed fluorescence: 0.684

## NC(=O)c1ncn([C@@H]2O[C@H](CO)[C@@H](O)[C@H]2O)c1N [Acadesine]
[1]
  normalized GFP fluorescence: 0.499
[2]
  normalized DsRed fluorescence: 0.776

## O=C(Nc1cccc2c(=O)cc(-c3nnn[nH]3)oc12)c1ccc(OCCCCc2ccccc2)cc1 [Pranlukast]
[1]
  normalized GFP fluorescence: 0.0957
[2]
  normalized DsRed fluorescence: 0.714

## O=C1Cc2cc(CCN3CCN(c4nsc5ccccc45)CC3)c(Cl)cc2N1
[1]
  normalized GFP fluorescence: 0.33
[2]
  normalized DsRed fluorescence: 0.989

## CCOC(=O)C1=C(COCCN)NC(C)=C(C(=O)OC)C1c1ccccc1Cl (configuration not stated)
[1]
  normalized GFP fluorescence: -0.0144
[2]
  normalized DsRed fluorescence: 1.06

## N=C(N)NC(=O)c1nc(Cl)c(N)nc1N
[1]
  normalized GFP fluorescence: 0.602
[2]
  normalized DsRed fluorescence: 0.971

## CN(C)CCC[C@@]1(c2ccc(F)cc2)OCc2cc(C#N)ccc21
[1]
  normalized GFP fluorescence: 0.12
[2]
  normalized DsRed fluorescence: 0.762

## CC(=O)/N=c1/sc(S(N)(=O)=O)nn1C
[1]
  normalized GFP fluorescence: 0.574
[2]
  normalized DsRed fluorescence: 0.53

## CC1(C)S[C@@H]2[C@H](NC(=O)Cc3ccccc3)C(=O)N2[C@H]1C(=O)O
[1]
  normalized GFP fluorescence: 0.0214
[2]
  normalized DsRed fluorescence: 0.0849
